Screening results deposited in PubChem BioAssay by National Center for Advancing Translational Sciences (NCATS).
This is a sample that favours compounds with a hit; in the whole collection about 21% have one here.
DT40 TDP1 no CPT – qHTS for Inhibitors of human tyrosyl-DNA phosphodiesterase 1 (TDP1): qHTS in cells in absence of CPT; 15% of 420,000 active; Potency, µM (titrated, usually from 46.2 µM), without a hit: at the top dose activity change, negative = growth inhibition, most hits filed as inhibitors; DT40 Tdp1-/- hTDP1 cells, no CPT, ATP luminescence, 48 h; AID 686978, 2013; further: potency means the concentration at half of the fitted maximal effect; nearly all actives have a fitted effect of over 55% in size
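A cellular qHTS used chicken DT40 cells lacking endogenous Tdp1 but carrying stably transfected human TDP1. Compounds were applied without camptothecin, and cell growth kinetics were judged by ATP-dependent luminescence after ≥48 hr.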
ELG1 repair inh – inhibitors of ELG1-dependent DNA repair in HEK293T cells. Potency, µM (top dose mostly 46.1 µM), without a hit: at the highest dose activity change, negative = inhibition, usual class: inhibitors. HEK293T ELG1-luciferase reporter, luminescence, 16 h; DNA damage induced by 5-fluorouridine. 2.3% of 330,000 active. AID 504467; further: potency means the concentration at half of the fitted maximal effect; nearly all actives have a fitted effect of over 55% in size
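Step one: seed 2,000 cells per well. Step two: pin-transfer compound or DMSO alongside 5-fluorouridine. Step three: incubate 16 hr, 37 °C, 5% CO2. Step four: add ONE-Glo, wait 30 min, read luminescence.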
Gal4-VP16 FLuc – Gal4-VP16 reporter inhibition counter-screen; Drosophila S2 Gal4-VP16 UAS-luciferase, luminescence, 20 h; Potency, µM (top dose mostly 53.6 µM), inactives show at the highest dose activity, negative = inhibition, actives largely listed as inhibitors; 3.5% of 310,000 active; AID 2546;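 further: Gal4-VP16 expression switched on by copper sulfate through the metallothionein promoter; potency means the concentration at half of the fitted maximal effect; nearly all actives have a fitted effect of over 50% in size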
IL-1B inflam inh – inflammasome signaling inhibition, IL-1 beta readout; THP-1 LPS/ATP IL-1B secretion, AlphaLISA, 16 h; stronger effect = lower value; activity change, % at 57.5 µM; 4.7% of 360,000 active; in the data active means activity change below about -50%; inconclusive means mostly about -30% to -49%
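Secreted IL-1B measured by AlphaLISA bead assay after 16 h compound exposure of THP-1 cells; compounds (final up to 57.5 uM) added 1 h before LPS (250 ng/mL) and ATP (1.25 mM) stimulation; lower signal means less secretion.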
TDP1 cell CPT – DT40-hTDP1 cell growth loss with CPT | 12% of 420,000 active | Potency, µM (titrated, usually from 46.2 µM), for inactives: top-dose activity change, negative = growth inhibition, usual class: inhibitors | AID 686979 | chicken DT40 Tdp1-/-;hTDP1 cells + 20 nM CPT, ATP luminescence, 48 h; further: potency means the concentration at half of the fitted maximal effect; nearly all actives have a fitted effect of over 55% in size
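Chicken DT40 Tdp1-/- cells stably complemented with human TDP1 were seeded at 400 cells/well in medium containing 20 nM camptothecin, exposed to pin-transferred compounds, and grown at 37 °C for at least 48 hr. Viability was read as ATP luminescence.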
RORgamma inh – inhibitors of mouse ROR gamma transcriptional activity; P51450; Drosophila S2 Gal4-RORgamma UAS-luciferase reporter, 20 h; Potency, µM (series often up to 53.6 µM), for inactives: at the highest dose activity change, negative = inhibition, hits mostly inhibitors; 5.4% of 310,000 active; AID 2551; further: potency means the concentration at half of the fitted maximal effect; nearly all actives have a fitted effect of over 60% in size
Target sequence (P51450 whole entry, looked up, the tested form may be a part): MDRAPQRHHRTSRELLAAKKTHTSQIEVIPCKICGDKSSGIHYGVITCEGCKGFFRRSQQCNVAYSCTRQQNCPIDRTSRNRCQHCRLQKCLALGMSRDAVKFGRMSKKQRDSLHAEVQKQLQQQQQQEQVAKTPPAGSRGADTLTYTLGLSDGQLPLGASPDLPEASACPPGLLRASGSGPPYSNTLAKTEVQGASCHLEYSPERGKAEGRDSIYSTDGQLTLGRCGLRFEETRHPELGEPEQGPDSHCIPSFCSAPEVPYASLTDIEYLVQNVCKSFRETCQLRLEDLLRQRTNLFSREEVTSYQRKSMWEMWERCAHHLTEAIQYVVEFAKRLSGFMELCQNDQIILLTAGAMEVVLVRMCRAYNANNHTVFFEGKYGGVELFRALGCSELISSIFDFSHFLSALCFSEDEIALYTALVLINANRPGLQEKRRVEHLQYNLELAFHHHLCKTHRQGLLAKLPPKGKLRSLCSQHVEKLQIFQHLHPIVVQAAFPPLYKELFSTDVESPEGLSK
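ROR gamma transcriptional activity was tracked as Gal4-UAS luciferase output in stably transfected Drosophila Schneider cells, with compound added 1 hr before 700 uM copper sulfate induction and a 20 hr ambient-temperature incubation.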
Numbers without * were called inactive; ? = inconclusive; / = no result shown; [ ] = dose if it differs, or a comment. Unless noted, the call rests on the fitted dose curve; in most records, active means well fitted curve in the direction sought with a large enough effect; inconclusive means small, poorly fitted or top-dose-only effect, or another doubt; inactive means no such curve, though single readings can be large; an effect the other way counts as inactive or inconclusive. On the % scale 0 is the no-effect control and ±100 the full control effect.

SMILES	DT40 TDP1 no CPT	ELG1 repair inh	Gal4-VP16 FLuc	IL-1B inflam inh	TDP1 cell CPT	RORgamma inh
O=C(NCC1CCCCC1)c1ccc(=O)[nH]c1	-1%	0%	-21%	38	7%	1%
COc1ccc(/C=N/NC(=O)c2cccnc2)cc1	-2%	17%	5%	-6	-7%	18%
O=C(C1CCN(S(=O)(=O)Cc2ccccc2)CC1)N1CCN(c2ncccn2)CC1	-14%	-1%	-5%	9	-12%	-1%
COc1ccc(Cl)cc1NC(=S)NN1CCOCC1	1%	0%	?	14	-7%	5µM*
O=C(Nc1ccccc1)N1CCn2c1nc1ccccc12	?	13%	0%	25	?	30%
COc1ccc(CN(C)C(=O)c2ccc(NC(=O)CC3SC(N4CCCCC4)=NC3=O)cc2)c(OC)c1 (stereo not drawn)	?	/	/	-30	?	/
O=C(C1=C(O)C(=O)N(Cc2cccnc2)C1c1ccccn1)c1cccs1 (stereo not drawn)	8%	15%	11%	8	-13%	-9%
COC(=O)C=CSC(=S)C1CCCC1=N (stereo not drawn)	-22%	/	/	-3	2%	/
COc1ccc(OC)c(C2SCCN2S(C)(=O)=O)c1 (stereo not drawn)	1%	9%	3%	24	-4%	11µM*
CCn1c(CNC(=O)Cc2ccc(OC)cc2)nnc1SCCOc1ccccc1	16µM*	?	15%	?	?	29%
C=CCOc1ccc(CN(C)CC(=O)Nc2ccccc2[N+](=O)[O-])cc1	21µM*	-4%	-14%	8	?	17%
Cc1ccc(C)c(Cn2c(C3CC(=O)N(c4ccccc4C)C3)nc3ccccc32)c1 (stereo not drawn)	21µM*	/	/	/	23µM*	/
CCN(C(=O)Cn1cc(C(=O)c2ccc(F)cc2)c(=O)c2ccc(C)nc21)c1cccc(C)c1	?	/	/	/	16µM*	/
COc1ccc(-c2cccc(C3CC=CC4C3C(=O)N(Cc3ccccc3)C4c3ccc4ccccc4c3)c2)cc1 (stereo not drawn)	15µM*	-3%	-1%	43	18µM*	8%
C=CCn1c(=S)[nH]c2sc3c(c2c1=O)CCC3	?	-20%	?	35	?	0.1µM*
COc1ccc(CCNCc2c(C(=O)O)c(C)n(Cc3cccc(Cl)c3)c2C)c(OC)c1OC	-15%	/	/	/	?	/
Cc1cc(C)cc(NS(=O)(=O)c2ccc3[nH]cc(C(=O)NCc4ccco4)c(=O)c3c2)c1	15µM*	10µM*	-2%	-56*	12µM*	0%
CCSC1=N/C(=C\c2ccccc2)C(=O)N1c1ccc(OC)cc1	21µM*	20%	-5%	-5	?	10%
COc1ccc(CCn2c(-n3nc(C)cc3C)nc3c2c(=O)[nH]c(=O)n3C)cc1	1.6µM*	/	/	49	1.8µM*	/
C[C@@H]1CN([C@@H](C)CO)C(=O)CCCn2cc(nn2)CO[C@H]1CN(C)S(=O)(=O)c1ccc(C#N)cc1	-5%	/	/	-2	-5%	/
O=C(/C=C/[C@H]1O[C@@H](n2ccc(=O)[nH]c2=O)[C@H](O)[C@@H]1O)NC(c1ccccc1)c1ccccc1	18%	/	/	13	6%	/
CN(CC(=O)Nc1cccc2ccccc12)C(=O)c1ccc(F)cc1F	3%	0%	/	0	-17%	/
NC(=O)C1(NC2CCCCC2)CCN(Cc2ccccc2)CC1	-11%	/	/	-28	-7%	/
NS(=O)(=O)c1ccc(NC(=O)CSc2nc(Nc3ccccc3)nc(N3CCOCC3)n2)cc1	16µM*	?	-1%	-18	21µM*	-2%
COc1ccc(-n2c(=O)c(C)nc3cnc(Oc4ccccc4)nc32)cc1	?	/	-10%	/	-20%	33%
SMILES	DT40 TDP1 no CPT	ELG1 repair inh	Gal4-VP16 FLuc	IL-1B inflam inh	TDP1 cell CPT	RORgamma inh
CCCCn1c(-c2cccnc2)nc2cc3[nH]c(=O)c(C(C)C)nc3cc21	15µM*	-3%	-5%	4	18µM*	18%
CCc1nc(N2CCN(C(=O)c3ccccc3)CC2)c(C#N)c2c1COC(C)(C)C2	15µM*	?	3%	0	18µM*	-1%
Cn1cc(CC(=O)Nc2cccc(C#N)c2)c2ccccc21	-24%	?	16%	4	2%	29%
O=C(Cc1ccc(F)cc1)N1CCC(CC2CC(c3ccc(Cl)cc3)=NO2)(C(=O)NCC2CCCCC2)CC1 (stereo not drawn)	?	?	6%	-55*	?	23%
COc1ccc(-c2cnc(C(O)c3ccc(-c4ccccc4)cc3)[nH]2)cc1 (stereo not drawn)	?	/	/	-5	?	/
COc1ccc(N2C(=O)CCC(C(=O)N3CCCCCC3)C2c2ccc(OC)c(OC)c2)cc1 (stereo not drawn)	-3%	4%	-4%	11	3%	3%
C[C@H](CO)N1C[C@H](C)[C@@H](CN(C)C(=O)Nc2cc(F)ccc2F)Oc2ncc(-c3cccc(F)c3)cc2C1=O	?	/	/	-29	?	/
Cc1noc(C)c1-c1ccc2ncnc(NCc3cccs3)c2c1	23µM*	/	-8%	/	12µM*	-19%
Cc1ccc(CSCC(=O)N2CCOCC2)cc1	10µM*	13%	8%	14	6.5µM*	37%
COC(=O)c1cccc(NC(=O)c2ccc3c(c2)C(=O)N(C(C)(C)C)C3=O)c1	?	0%	1%	-54*	-5%	?
CC12CCC=CC1C(c1ccc(Br)cc1F)N(Cc1ccccc1)C2=O (stereo not drawn)	/	/	-11%	/	/	-39%
CCCCNC(=O)CCC1N=C2c3ccccc3N=C(SCC(=O)NCCc3ccc(OC)c(OC)c3)N2C1=O (stereo not drawn)	0%	/	/	/	6%	/
COc1ccc(CNC(=O)c2ccc(CNS(=O)(=O)c3ccc(F)cc3)cc2)cc1	7%	/	/	/	-12%	/
c1ccc(N2[C@@H]3c4ccccc4C[C@H]2c2ccccc23)cc1	-21%	/	/	34	20%	/
